Measurements taken from the supplement of paper PMC12645437, “Orthogonal IMiD-Degron Pairs Induce Selective Protein Degradation in Cells” (ACS Chemical Biology, 2025).
Over roughly 8,300 sequences, “log2 fold change of degron read counts, EGFP-low vs EGFP+ sorted cells (limma voom), compound-induced degradation” has its median near -1.1; the highest 2% begin near 3.2. For the sample, the highest values were picked, then their nearest neighbours and some sequences at random.

T1: CRBN, Q96SW2
T1 chain: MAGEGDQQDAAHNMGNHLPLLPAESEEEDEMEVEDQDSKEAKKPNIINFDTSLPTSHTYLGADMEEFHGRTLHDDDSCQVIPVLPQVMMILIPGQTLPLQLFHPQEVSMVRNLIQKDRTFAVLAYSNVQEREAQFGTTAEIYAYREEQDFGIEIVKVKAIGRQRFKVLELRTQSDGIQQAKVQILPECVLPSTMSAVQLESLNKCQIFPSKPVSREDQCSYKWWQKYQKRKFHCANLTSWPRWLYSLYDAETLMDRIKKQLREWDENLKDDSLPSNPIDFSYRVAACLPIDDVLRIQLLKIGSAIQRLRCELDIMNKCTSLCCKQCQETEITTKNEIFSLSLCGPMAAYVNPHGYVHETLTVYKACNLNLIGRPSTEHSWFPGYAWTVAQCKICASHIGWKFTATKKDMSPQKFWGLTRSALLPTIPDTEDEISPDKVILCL


Target: T1, CRBN, Q96SW2
Assay: log2 fold change of degron read counts, EGFP-low vs EGFP+ sorted cells (limma voom), compound-induced degradation; higher = more compound-induced degradation of the degron-EGFP fusion; degrons are variants of IKZF1/3 zinc finger 2; compound dose not given here
Conditions: Jurkat, 18 h
[1] = compound: compound 19 (5-tert-butyl-thalidomide)
[2] = compound: compound 22 (5-morpholino-thalidomide)
[3] = compound: compound 33 (diphenyl IMiD analogue)
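Also: pooled lentiviral library of zinc finger degron-EGFP fusions in mCherry-positive Jurkat cells, FACS-sorted after compound exposure, with degron abundance counted by next-generation sequencing.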

Sequence	log2 fold change of degron read counts [1]	log2 fold change of degron read counts [2]	log2 fold change of degron read counts [3]	log2 fold change of degron read counts (compound: thalidomide)
FGCDVCGALFTQKGNLLRHIKL [46F_47G_49D_50V_52G_53A_54L_55F_67L_, Q9UKT9]	-0.285	-1.26	0.277	-1.67
FLCNQCGRHFTQKGNLLRHIKL [46F_47L_49N_50Q_52G_53R_54H_55F_67L_, Q9UKT9]	-2.4	-2.59	-2.64	-2
FSCNVCGAYFTQKGNLLRHIKL [46F_47S_49N_50V_52G_53A_54Y_55F_67L_, Q9UKT9]	-0.837	-0.921	0.627	-0.674
FACNQCGRGFTQKGNLLRHIKL [46F_47A_49N_50Q_52G_53R_54G_55F_67L_, Q9UKT9]	-2.53	-2.62	-2.49	-2.4
FECNQCGATFTQKGNLLRHIKL [46F_47E_49N_50Q_52G_53A_54T_55F_67L_, Q9UKT9]	-2.51	-3.02	-2.92	-1.69
FICDQCGARFTQKGNLLRHIKL [46F_47I_49D_50Q_52G_53A_54R_55F_67L_, Q9UKT9]	-2.79	-0.912	-0.818	-1.23
FSCPICGAWFTQKGNLLRHIKL [46F_47S_49P_50I_52G_53A_54W_55F_67L_, Q9UKT9]	0.603	-0.272	0.788	-0.152
FVCNQCGADFTQKGNLLRHIKL [46F_47V_49N_50Q_52G_53A_54D_55F_67L_, Q9UKT9]	-3.46	-3.35	-3.82	-2.79
FRCEICGRRFTQKGNLLRHIKL [46F_47R_49E_50I_52G_53R_54R_55F_67L_, Q9UKT9]	-2.67	-2.2	-1.21	-0.634
FSCDQCGAEFTQKGNLLRHIKL [46F_47S_49D_50Q_52G_53A_54E_55F_67L_, Q9UKT9]	-2.57	-3.41	-1.87	-2.94
FCCPICGRCFTQKGNLLRHIKL [46F_47C_49P_50I_52G_53R_54C_55F_67L_, Q9UKT9]	-0.609	-0.825	0.868	0.188
FVCEICGRPFTQKGNLLRHIKL [46F_47V_49E_50I_52G_53R_54P_55F_67L_, Q9UKT9]	-1.68	-0.932	-1.28	-0.0354
LCCPICGFKCTQKGNLLRHIKL [46L_47C_49P_50I_52G_53F_54K_55C_67L_, Q9UKT9]	1.84	1.91	0.929	2.55
FNCEICGAKFTQKGNLLRHIKL [46F_47N_49E_50I_52G_53A_54K_55F_67L_, Q9UKT9]	2.53	0.377	-1.68	0.453
FHCEICGAKFTQKGNLLRHIKL [46F_47H_49E_50I_52G_53A_54K_55F_67L_, Q9UKT9]	2.99	2.33	-0.357	0.544
FCCEICGAKFTQKGNLLRHIKL [46F_47C_49E_50I_52G_53A_54K_55F_67L_, Q9UKT9]	3.35	2.52	0.0496	2.53
FSCEICGAKFTQKGNLLRHIKL [46F_47S_49E_50I_52G_53A_54K_55F_67L_, Q9UKT9]	3.23	1.96	-0.76	1.76
FDCEICGAKFTQKGNLLRHIKL [46F_47D_49E_50I_52G_53A_54K_55F_67L_, Q9UKT9]	2.14	0.278	-2.01	1.01
FLCEICGAKFTQKGNLLRHIKL [46F_47L_49E_50I_52G_53A_54K_55F_67L_, Q9UKT9]	0.834	-0.868	-0.0729	2.07
FQCEICGAKFTQKGNLLRHIKL [46F_47Q_49E_50I_52G_53A_54K_55F_67L_, Q9UKT9]	0.93	2.95	0.278	3.46
FYCEICGAKFTQKGNLLRHIKL [46F_47Y_49E_50I_52G_53A_54K_55F_67L_, Q9UKT9]	3.9	3.84	1.98	1.59
FKCEICGAKFTQKGNLLRHIKL [46F_47K_49E_50I_52G_53A_54K_55F_67L_, Q9UKT9]	-1.09	-3.1	-3.06	-1.37
FECEICGAKFTQKGNLLRHIKL [46F_47E_49E_50I_52G_53A_54K_55F_67L_, Q9UKT9]	0.521	-1.41	-0.834	2.62
FFCEICGAKFTQKGNLLRHIKL [46F_47F_49E_50I_52G_53A_54K_55F_67L_, Q9UKT9]	3.78	3.65	1.37	1.7
FACNICGACFTQKGNLLRHIKL [46F_47A_49N_50I_52G_53A_54C_55F_67L_, Q9UKT9]	2.13	1.95	0.735	-0.49
FKCEICGRRFTQKGNLLRHIKL [46F_47K_49E_50I_52G_53R_54R_55F_67L_, Q9UKT9]	-2.87	-3.55	-3	-1.89
FDCSVCGHIFTQKGNLLRHIKL [46F_47D_49S_50V_52G_53H_54I_55F_67L_, Q9UKT9]	-1.69	-1.84	-1.76	-1.28
FMCPICGAWFTQKGNLLRHIKL [46F_47M_49P_50I_52G_53A_54W_55F_67L_, Q9UKT9]	-1.26	-0.611	1.3	-0.221
